# D2 PAM-1: Beta-Arrestin HTS for Positive Allosteric Modulators of the Human D2 Dopamine Receptor: Potentiators; D(2) dopamine receptor (Homo sapiens), P14416; DiscoveRx D2 beta-arrestin cells, luminescence, 90 min; 100% = 57 uM dopamine signal; potentiation, % (test concentration not listed); hit rate 0.23% among 360,000; AID 624464, 2012; in the data active = potentiation above about 50%; inconclusive = mostly about 30% to 49%
# Target sequence (P14416 whole entry, looked up): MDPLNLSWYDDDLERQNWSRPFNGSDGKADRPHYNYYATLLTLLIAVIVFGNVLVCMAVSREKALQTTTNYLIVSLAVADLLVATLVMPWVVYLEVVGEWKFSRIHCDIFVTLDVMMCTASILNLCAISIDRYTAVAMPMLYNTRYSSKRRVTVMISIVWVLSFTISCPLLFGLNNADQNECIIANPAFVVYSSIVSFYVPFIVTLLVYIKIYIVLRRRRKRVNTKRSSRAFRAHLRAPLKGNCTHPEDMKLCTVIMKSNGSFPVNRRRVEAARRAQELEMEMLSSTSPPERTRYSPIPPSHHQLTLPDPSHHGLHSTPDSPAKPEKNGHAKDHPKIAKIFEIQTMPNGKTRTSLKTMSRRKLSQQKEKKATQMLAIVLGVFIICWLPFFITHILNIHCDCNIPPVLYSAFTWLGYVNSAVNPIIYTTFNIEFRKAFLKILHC
#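 PathHunter D2 cells, attached overnight at 37 deg C, received compound in DMSO plus dopamine at EC20 (50 nM final) for 90 min at 37 deg C. Beta-arrestin recruitment was read as luminescence after 1 h with detection reagent at ambient temperature.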
# D2 ag-1: HTS Assay for Allosteric Agonists of the Human D2 Dopamine Receptor: Primary Screen for Agonists | HEK293 T-REx D2 cells, calcium flux agonist mode | activation, % at 2 µM | hit rate 0.53% among 340,000 | AID 485358, 2010;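 active = activation over 3 SD above normal in the single-dose calcium agonist read, cut at about 30% in these data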
#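 Tetracycline-induced HEK293 Trex cells with D2 receptor force-coupled to calcium signaling, plated overnight at 30 C and loaded with no-wash calcium dye. Calcium flux read kinetically for 180 s after compound addition; responses flag agonists.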
# D2 PAM-2: HTS Assay for Positive Allosteric Modulators of the Human D2 Dopamine Receptor: Primary Screen for Potentiators | D(2) dopamine receptor (Homo sapiens), P14416 | HEK293 T-REx D2, calcium flux, EC20 dopamine potentiation | potentiation, % at 10 µM | hit rate 0.34% among 340,000 | AID 485347, 2010;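 active = potentiation over 3 SD above the plate norm, cut at about 30% in these data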
#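 Calcium flux readout, no-wash dye, 1 read/s. Inducible HEK293 Trex D2 line, overnight 30 C. Compound alone 180 s (agonist flags), then EC20 dopamine, another 180 s to score potentiation.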
# D2 ag-2: Beta-Arrestin HTS for Positive Allosteric Modulators of the Human D2 Dopamine Receptor: Agonists; hit rate 0.084% among 360,000; DiscoveRx PathHunter D2 beta-arrestin, luminescence, 90 min; 100% = 57 uM dopamine signal; AID 624465, 2012; D(2) dopamine receptor (Homo sapiens), P14416; activation, % (test concentration not listed); in the data active = activation above about 40%; inconclusive = between about 15% and that limit
#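 Agonist mode: compounds alone added to overnight-plated D2 PathHunter cells for 90 min at 37 C, with 57 uM final dopamine (EC100) defining full response. Beta-arrestin recruitment detected by chemiluminescent reagent, read after 1 h at ambient temperature.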
# D2 antagonist: HTS Assay for Allosteric Antagonists of the Human D2 Dopamine Receptor: Primary Screen for Antagonists; D(2) dopamine receptor (Homo sapiens), P14416; HEK293 TREx D2 cells, calcium flux, dopamine EC80; inhibition, % at 10 µM; hit rate 2% among 340,000; AID 485344, 2010; in the data active = inhibition above about 30%; inactive = below that, where a call was filed
#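 Antagonism is scored as inhibition of an EC80 dopamine-evoked calcium signal in a force-coupled, tetracycline-inducible HEK293 T-REx D2 line, with compound present 180 s before agonist.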
# Numbers stand for hits; n = inactive; u = inconclusive; x = no result given. Most compounds without a hit are left out; they make up all but 2.4% or so of the library.
SMILES,D2 PAM-1,D2 ag-1,D2 PAM-2,D2 ag-2,D2 antagonist
CC(C)Cn1c(N)c(C(=O)CSc2ccc3c(c2)OCCO3)c(=O)n(C)c1=O,n,n,33,n,n
CCOc1ccc(CCNC(=O)Cn2ncn3nc(-c4ccc(OC)cc4)cc3c2=O)cc1,n,n,n,n,n
COc1ccccc1CNC(=O)C1=C(C)C(=O)OC12CCC(C)CC2 (stereo unspecified),n,n,n,n,47.4
CCCOC(=S)NC(=O)c1sc2ccccc2c1Cl,n,n,n,n,31
CN(C)c1ccc(/C=C/C(=O)c2c(O)c3ccccc3oc2=O)cc1,n,38.7,n,n,n
CSC1=NSC2=NC(=O)/C(=C\c3cccs3)C(=N)N12,n,n,n,n,n
Cc1ccccc1NS(=O)(=O)c1cc2c(cc1C)NC(=O)CO2,n,n,n,n,n
CCCCOc1ccc(NC(=O)CSc2ccc(C(=O)O)cn2)cc1,x,n,x,x,x
Cc1nc(=O)c(-c2ccccc2)c(C)n1-c1cccc(C(=O)O)c1,n,n,n,n,31.3
COc1ccccc1N1CCN(Cc2nc(N)nc(Nc3ccc(C)c(Cl)c3)n2)CC1,n,n,x,n,54.8
Cc1ccc(/C=C/C(=O)c2cc(Br)ccc2OC(=O)c2ccco2)cc1,n,n,n,n,35.1
CC(C)OCCCNC(=O)c1ccc2c(c1)S(=O)(=O)c1ccccc1C2=O,72.0,n,n,n,n
COc1ccc(S(=O)(=O)N2CCN(Cc3ccc4c(c3)OCO4)CC2)c2ccccc12,n,n,n,n,31
COc1ccccc1CNC(=O)C(=O)NCC(c1cccs1)S(=O)(=O)c1ccccc1 (stereo unspecified),x,n,n,x,x
N/C(Cc1ccc(Cl)cc1Cl)=N\OC(=O)Cc1cccs1,n,n,n,n,n
COc1ccccc1N(C)S(=O)(=O)c1ccc(C(=O)NCCc2ccc(F)cc2)cc1,n,n,n,n,n
COc1ccc(OCCOCCN2CCN(C)CC2)cc1,n,n,n,n,n
CCCCNC(=O)CCCn1c(=O)c2ccccc2n(CC(=O)Nc2ccccc2OCC)c1=O,x,n,n,x,x
CCCn1c(Nc2ccccc2C)nc2ccccc21,n,n,n,n,42.5
Clc1ccc(N=C2SCC3CCCCN23)cc1 (stereo unspecified),n,n,n,n,n
Cc1ccc(C)c(NC(=O)COC(=O)c2cccc3c2C(=O)c2ccccc2C3=O)c1,54,n,n,u,n
CCC1CN(C(=O)Nc2cccc3c2CCCC3)c2cc(C)ccc2O1 (stereo unspecified),x,n,n,x,x
COc1ccc(Br)cc1CNC(=O)Cn1nc(C)n2c(cc3cc(F)ccc32)c1=O,x,n,n,x,x
O=C(Nc1cccnc1)c1ccc(CN2CCc3ccccc3C2)cc1,n,n,n,n,66
COc1ccccc1N1CCN(Cc2ccc(OC)c(OC)c2OC)CC1,n,n,n,n,80.8
SMILES,D2 PAM-1,D2 ag-1,D2 PAM-2,D2 ag-2,D2 antagonist
CC(C)Cn1c(N)c(C(=O)COC(=O)c2c(F)cccc2F)c(=O)n(C)c1=O,n,n,n,n,45
Cc1ccc(-n2ncc3c2CC(C)(C)CC3NC(=O)CN2CCCC2=O)cc1 (stereo unspecified),n,n,n,n,n
COc1ccccc1N1CCN(Cc2cc(=O)n3ccsc3n2)CC1,n,n,41,n,n
CC(C)CC(=O)N1CCC(N2CCN(c3ccccc3)CC2)CC1,u,n,n,u,n
COc1cc(/C=C2/SC(=Nc3ccc(O)cc3)NC2=O)cc(OC)c1O,n,51.3,n,n,n
Cc1ccc(S(=O)(=O)N2CCN(C(=O)COC(=O)c3cc([N+](=O)[O-])ccc3NCCO)CC2)c(C)c1,n,x,x,n,x
COc1cc(CCC(=O)Nc2cccc(S(=O)(=O)N(C)C)c2)cc(OC)c1OC,n,n,n,n,39
CN1CCN(C2CC(=O)N(c3ccc4c(c3)OCCO4)C2=O)CC1 (stereo unspecified),n,n,n,n,n
Cc1ccc(C(=O)NCC(=O)NC23CC4CC(CC(C4)C2)C3)cc1,n,30,n,n,n
COc1ccc2nc(NC(=O)C3CCN(S(=O)(=O)c4cnc[nH]4)CC3)sc2c1,n,n,n,n,32
CCOc1ccc(NC(=O)CN(C)C(=O)CN2C(=O)c3ccc([N+](=O)[O-])cc3C2=O)cc1OCC,56.6,n,n,n,n

# Screens as filed in PubChem BioAssay.
